Among the data in PubChem BioAssay AID2661 (Broad Institute, 2010) are inhibition values, retold here.

SMILES strings stand for the structures. Out of some 320,000 compounds screened, about 240 (0.075%) were called active.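 How the source made its calls: active means inhibition at or above 25%, using the most active replicate where run in duplicate; inactive means inhibition below 25%.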 Only a selection was taken, and actives are over-represented in it overall.

Sequence of Serine/threonine-protein kinase 33 (Homo sapiens) (Q9BYT3 whole entry, looked up): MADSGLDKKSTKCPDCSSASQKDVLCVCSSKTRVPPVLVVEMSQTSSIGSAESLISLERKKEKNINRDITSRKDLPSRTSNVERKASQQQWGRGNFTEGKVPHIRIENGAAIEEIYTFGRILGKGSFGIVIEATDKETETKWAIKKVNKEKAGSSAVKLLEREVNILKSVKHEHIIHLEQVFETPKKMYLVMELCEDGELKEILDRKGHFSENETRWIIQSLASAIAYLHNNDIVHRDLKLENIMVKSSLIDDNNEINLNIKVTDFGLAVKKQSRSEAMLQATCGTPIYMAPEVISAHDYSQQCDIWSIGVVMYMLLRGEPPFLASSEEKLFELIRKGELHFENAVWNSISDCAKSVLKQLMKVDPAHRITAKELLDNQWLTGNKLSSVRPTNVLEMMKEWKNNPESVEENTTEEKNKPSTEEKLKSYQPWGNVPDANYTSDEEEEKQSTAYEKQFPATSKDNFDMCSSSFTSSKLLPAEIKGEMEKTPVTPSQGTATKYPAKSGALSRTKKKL

This assay addresses Serine/threonine-protein kinase 33 (Homo sapiens) (UniProt Q9BYT3). As to the kind of experiment: STK33 phosphorylation of MBP blockers – biochemical, ADP-Glo luminescence, homogeneous, cell-free, primary screen (AID 2661). To be noted: purified STK33, MBP phosphorylation, at 10 µM, stronger effect = higher value. In general terms: ADP-Glo first removes unused ATP, then detects ADP through luciferase.
The inhibition is the relative decrease from the control value, in per cent. With `CCC(CO)Oc1cc(NC(=O)c2ccc(Cl)cc2)c2ncn(C(C)C)c2c1` (centres undefined), the inhibition is -0.728% (inactive).

Consider `Cc1ccc(NS(=O)(=O)c2ccc(C(C)C)cc2)cc1S(=O)(=O)N1CCOCC1`, for which the inhibition is -3.33% (inactive).

In the case of `Fc1ccccc1-c1cc2cc3c(cc2cn1)OCO3`, the inhibition is 1.15% (inactive).

As for `CCOC(=O)[C@H]1[C@H]2COc3cc(OC)ccc3[C@@H]2N2C(=O)CN(Cc3ccc(Cl)cc3)C(=O)[C@@]12C`, the inhibition is 0.914% (inactive).

Turning to `COc1ccc2nc3n(c(=O)c2c1)-c1ccc(Cl)cc1C(=O)NC3Cc1ccccc1` (centres undefined), the inhibition is 0.119% (inactive).

As for `COc1ccc(S(=O)(=O)N2CCN(CC(=O)N3CCOCC3)CC2)cc1OC`, the inhibition was -0.603% (inactive).

`CC1(C)CC[C@@]2(C(=O)O)C(C1)C1=CCC3[C@@]4(C)CC[C@H](O)C(C)(C)C4CC[C@@]3(C)[C@]1(C)C[C@H]2O` (some centres undefined): the inhibition is -0.618% (inactive).

For the compound `C=CC[C@@H](CC(=O)N[C@H](CO)Cc1ccccc1)C(=O)N[C@@H](COC(=O)[C@@H](CC=C)Cc1ccc(F)cc1)Cc1c[nH]c2ccccc12`, the inhibition was -0.564% (inactive).

Take `CN1CCN(C(=O)c2ccc(-c3ccc(Br)cc3)o2)CC1`: the inhibition was -1.87% (inactive).

With `COc1cc(S(=O)(=O)N2CCN(C(=O)C3CC3)CC2)ccc1NC(C)=O`, the inhibition was 0.285% (inactive).

Take `COc1ccccc1C(=O)OCC(=O)Nc1cccc(S(=O)(=O)NC2=NCCCCC2)c1`: the inhibition was -2.03% (inactive).

For `CC1CCCCC1NCC(=O)Nc1ccccc1C(=O)Nc1ccccc1` (centres undefined), the inhibition was 0.481% (inactive).

On to `Cc1csc2nc(COC(=O)c3cccc(N(C)C)c3)cc(=O)n12`, for which the inhibition was 0.859% (inactive).

In the case of `CC(C)(C)OC(=O)C[C@H]1C/C=C\C[C@@H](CC(=O)N[C@H](CO)Cc2ccccc2)C(=O)NC[C@@H](c2ccccc2)OC1=O`, the inhibition is -0.103% (inactive).

Consider `O=C(NCc1ccc2c(c1)OCO2)c1cc([N+](=O)[O-])ccc1N1CCOCC1`, for which the inhibition is 0.302% (inactive).

Regarding `C[C@H]1COC(=O)[C@H](CC(=O)OC(C)(C)C)C/C=C\C[C@@H](CC(=O)N[C@H](CO)Cc2ccccc2)C(=O)N1`, the inhibition was 0.871% (inactive).

As to `COC(=O)[C@]1(Cc2ccccc2)N[C@H](CN(C)S(=O)(=O)c2ccc(F)cc2)[C@@H]2C(=O)N(Cc3ccccc3)C(=O)[C@@H]21`, the inhibition was 0.777% (inactive).

For `O=C(COc1ccc(Br)cc1F)NCC1(N2CCCCC2)CCCCC1`, the inhibition is -1.07% (inactive).

On to `CCc1cccc(CC)c1NC(=S)Nc1ccc2cn[nH]c2c1`, for which the inhibition is 24.8% (inactive).

On to `COc1ccc(C(=O)NC2CC2)cc1OC1CCN(Cc2cnn(C)c2)CC1`, for which the inhibition was 0.281% (inactive).

For `Cc1csc(=O)n1CC(=O)Nc1ccc(S(C)(=O)=O)cc1`, the inhibition is -0.384% (inactive).

As for `CN(CC(=O)Nc1ccc(C(N)=O)cc1)S(=O)(=O)c1ccc2c(c1)OCCO2`, the inhibition was -0.492% (inactive).

With `C[C@]12CC[C@H](O)CC1=CCC1C2CC[C@@]2(C)C1CC[C@@H]2NC(=O)CCC(=O)O` (some centres undefined), the inhibition is -0.89% (inactive).

For the compound `N=c1c2c(-c3ccccc3)c(-c3ccccc3)oc2ncn1Cc1ccco1`, the inhibition was 29.3% (active).

`O=C(c1ccc(S(=O)(=O)NCc2ccco2)cc1)N1CCN(c2ccccc2)CC1`: the inhibition was -0.564% (inactive).

Regarding `CCOC(=O)C1CCN(C(=O)CN2C(=O)NC(C)(c3ccc4cc(OC)ccc4c3)C2=O)CC1` (centres undefined), the inhibition was -0.656% (inactive).

As to `COc1cc(/C=N/NC(=O)Cc2ccccc2)cc(OC)c1OC`, the inhibition was -2.17% (inactive).

Take `CCOc1ccc(Br)cc1S(=O)(=O)Nc1ccc(S(=O)(=O)Nc2cc(C)on2)cc1`: the inhibition was -0.663% (inactive).

`O=C(N=C1SC2CS(=O)(=O)CC2N1c1ccccc1)c1ccccc1` (centres undefined): the inhibition was 0.811% (inactive).

With `COc1ccc(C(=O)Nc2cc(S(=O)(=O)N3CCCC3)ccc2Cl)cc1`, the inhibition was 0.138% (inactive).

Regarding `CN=c1scc(-c2cc(OC)ccc2OC)n1/N=C/c1c(C)[nH]c2ccccc12`, the inhibition was -0.488% (inactive).

On to `COc1ccc(C(=O)C(C)OC(=O)c2cccc(S(=O)(=O)Nc3c(C)n(C)n(-c4ccccc4)c3=O)c2)cc1` (centres undefined), for which the inhibition was -0.0798% (inactive).

As to `Cc1ccc(NC(=O)Cn2cnc3c(OCc4ccccc4)ncnc32)cc1C`, the inhibition was -0.221% (inactive).

On to `COc1ccc(Cl)cc1NC(=O)COC(=O)c1ccc(Br)o1`, for which the inhibition was -0.284% (inactive).

As to `CC1CC(=NNC(=O)C2COc3ccccc3O2)CC(C)(C)C1` (centres undefined), the inhibition was -2.29% (inactive).

On to `COCCN(CCOC)S(=O)(=O)NC[C@H]1O[C@@H](n2cnc3c(N)ncnc32)[C@H](O)[C@@H]1O`, for which the inhibition was -0.284% (inactive).

Turning to `O=C1CCC/C=C\C[C@@H](CC(=O)N(CCO)Cc2ccccc2)C(=O)NCCO1`, the inhibition is -0.894% (inactive).

As for `CC1CCCCC1NC(=O)Cn1cnc2c1c(=O)n(C)c(=O)n2C` (centres undefined), the inhibition is 1.66% (inactive).

As to `C[C@H](NS(=O)(=O)c1ccc(Cl)cc1)C(=O)OCC(=O)N1CCOCC1`, the inhibition was -1.2% (inactive).

Take `COc1ccc(C2(c3ccc(OC)cc3)NC(=O)N(CC(=O)Nc3cc(C)on3)C2=O)cc1`: the inhibition is -0.176% (inactive).

As to `COc1ccc(OCC(=O)NNC(=O)C2CCC2)cc1`, the inhibition was -0.275% (inactive).

Take `O=C1COc2ccc(C(=O)COC(=O)c3ccccc3Cl)cc2N1`: the inhibition was -0.902% (inactive).

Consider `CCN(C[C@H]1N[C@@](Cc2ccccc2)(C(=O)OC)[C@H]2C(=O)N(Cc3ccccc3)C(=O)[C@@H]12)C(=O)c1ccc(C)cc1`, for which the inhibition is -0.0719% (inactive).

With `COc1ccc2sc(-c3ccc(S(C)(=O)=O)cc3)c(C#Cc3cncn3C)c2c1`, the inhibition was -0.341% (inactive).

For `CN=C(Nc1cccc(S(=O)(=O)N2CCOCC2)c1)c1ccccc1`, the inhibition is -1.05% (inactive).

Turning to `O=C(Nc1cccc(S(=O)(=O)N2CCCCC2)c1)c1cncc(Br)c1`, the inhibition is -0.246% (inactive).

Regarding `O=C(CN1C(=O)NC2(CCCCCC2)C1=O)Nc1ccc([N+](=O)[O-])cc1`, the inhibition is -2.25% (inactive).

Consider `O=C(COc1ccccc1F)Nc1nc(-c2ccccn2)cs1`, for which the inhibition was -1.01% (inactive).

As to `C=CCC[C@@H](Cc1ccc(F)cc1)C(=O)OC[C@H](Cc1c[nH]c2ccccc12)NC(=O)[C@@H](CC=C)CC(=O)N(CCO)Cc1ccccc1`, the inhibition is -0.461% (inactive).
